Where “and” joins values, the source holds several entries; their conditions need not be identical. Equal values may be shown once. Hit rate of the full screen: of about 310,000 compounds, about 11,000 (3.5%) were called active. Inconclusive results (about 4%) are left out. The entries come from a sample that favours actives as a whole. Unmarked numbers belong to inactive results. Calls follow the shape of the dose curve; as a rule, active = well fitted inhibition curve with a large enough effect; inconclusive = small, poorly fitted or top-dose-only effect, or another doubt; inactive = no such curve, though single readings can be large or run the other way.
Each molecule was assayed against 4'-phosphopantetheinyl transferase ffp (Bacillus subtilis) (UniProt Q9F4F7) (assay: qHTS Assay for Inhibitors of Bacillus subtilis Sfp phosphopantetheinyl transferase (PPTase)). Conditions: Biochemical Sfp PPTase activity.
Outline: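 Fluorescence-quenching assay with 15 nM Sfp, 5 uM rhodamine-CoA and 12.5 uM BHQ-2-labelled ybbR peptide in pH 7.6 Hepes/MgCl2 buffer. Enzyme was pre-incubated with compound for 15 min at room temperature. Rate was taken from the 30-min fluorescence change (525/598 nm).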
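Also: the enzyme is Sfp with the accession as filed and its product quenches rhodamine fluorescence.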
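For largest response in the series, negative = inhibition in this document: 0% = enzyme reaction without inhibitor and -100% = no enzyme wells.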
Potency is read from the fitted curve at half-maximal effect.

| SMILES | Potency | largest response in the series, negative = inhibition |
| --- | --- | --- |
| O=C(NCC1CC1)C1(C(F)(F)F)C/C(=C\CCO)CCCO1 (configuration not stated) |  | 1.74% |
| S=C(NCc1ccco1)NCc1ccccc1Cl |  | 8.59% |
| Cc1cc(C)c2c(=O)[nH]c(SCC(=O)Nc3ccc(Br)cc3)nc2n1 |  | 1.73% |
| COC(=O)c1c(C)[nH]c(C)c1-c1ccc([N+](=O)[O-])cc1 |  | 9.93% |
| COc1cc(-c2c(-c3ccc4c(c3)OCO4)noc2C)ccc1F |  | -12.4% |
| Cc1ccc2sc(NNC(=O)c3ccc4c(c3)OCCO4)nc2c1C | 28.2 µM (active) |  |
| CCOC(=O)c1c(C)[nH]c2c1-c1ccccc1C(=O)C2=O |  | 4.96% |
| Cc1cccc(NC(=O)N2CCCCCC2)c1C |  | 3.74% |
| Cc1nc(NC(=O)c2ccc3c(c2)OCCO3)ccc1Br |  | -0.776% |
| CCOc1ccc(N(CC(=O)NCC2CCCO2)S(=O)(=O)c2ccc(C)cc2)cc1 (configuration not stated) |  | 9.58% |
| CCOC(=O)C1CCN(C(=O)C2CCCN(S(=O)(=O)c3ccc(OC)c(Cl)c3)C2)CC1 (configuration not stated) |  | 3.96% |
| O=C(Nc1cccnc1)c1cc(Cl)ccc1Cl |  | 16.1% |
| O=C(CCCN1C(=O)/C(=C\c2ccco2)SC1=S)Nc1cccc2ccccc12 | 56.2 µM (active) |  |
| Cn1c(SCC(=O)N2CCCC2)nnc1-c1ccc2c(c1)OCO2 |  | 8.6% |
| CC1CC(C)CN(C(=O)CCNC(=O)Cn2cnc3ccccc3c2=O)C1 (configuration not stated) |  | -7.35% |
| CCOC(=O)c1sc2nc(CSc3ccccc3)[nH]c(=O)c2c1C |  | 1.58% |
| COc1ccc(CCN2CC(C(=O)NCCN3CCNC3=O)CCC2=O)cc1 (configuration not stated) |  | 19% |
| COC(=O)c1ccc(/C=N\n2c(C)nnc2C)cc1 |  | 13.8% |
| COCCNC(=S)Nc1cc(S(=O)(=O)N2CCOCC2)ccc1N1CCCCC1 | 1 µM (active) |  |
| C/C(=N\Nc1ccc(S(N)(=O)=O)cc1[N+](=O)[O-])c1cccs1 |  | 0.687% |
| COc1cc(-c2nn3c(-c4cccc(C)c4)nnc3s2)cc(OC)c1OC |  | 10.2% |
| COc1ccc(-c2oc3ncn(Cc4ccco4)c(=N)c3c2-c2ccc(OC)cc2)cc1 | 39.8 µM (active) |  |
| COc1ccc(N2C(=O)C(Cc3ccccc3)NC2=S)cc1 (configuration not stated) |  | 6.01% |
| CCOC(=O)c1cnc(SCC(=O)NCc2ccco2)nc1N |  | -17.3% |

| SMILES | Potency | largest response in the series, negative = inhibition |
| --- | --- | --- |
| O=C(N/N=C/c1c[nH]c2ccccc12)c1ccccc1O |  | 16.9% |
| COCc1c(C(=O)N/N=C/C2CC=CCC2)nnn1-c1nonc1N (configuration not stated) |  | -0.608% |
| CCOc1cc(C(=S)N2CCOCC2)ccc1O | 14.1 µM (active) |  |
| Fc1cccc(Cl)c1CSc1ccc(-c2ccco2)nn1 | 39.8 µM (active) |  |
| CC1(C)Cc2c(sc(NC(=O)C(=O)NCC3CCCO3)c2C(=O)O)CO1 (configuration not stated) |  | 8.68% |
| Cc1ccc(-c2nn(-c3cccc(F)c3)cc2CNCCc2ccncc2)o1 |  | -5% |
| C/C(=C\c1ccccc1)C1NC(=O)c2c(sc3c2CCCC3)N1 (configuration not stated) |  | -9.45% |
| O=C(Nc1ccccc1)O/N=C1\CCCCC1c1ccc([N+](=O)[O-])cc1[N+](=O)[O-] (configuration not stated) |  | -6.23% |
| Cc1onc(-c2ccccc2)c1C(=O)N1CCN(S(=O)(=O)c2ccccc2C(F)(F)F)CC1 |  | 21.8% |
| Oc1cc2c(cc1O)CN(C(=S)NCCc1ccc(Cl)cc1)CCC2 | 56.2 µM (active) and 44.7 µM (active) |  |
| CCOC(=O)c1c(NC(=S)Nc2ccccc2C)sc2c1CCC2 |  | -14.6% |
| COc1ccccc1-n1cn[nH]c1=S |  | -24.2% |
| CN(CC(=O)NCc1ccncc1)S(=O)(=O)c1ccc(Br)cc1 |  | 13.4% |
| COc1cc(C(=O)NN(CCC#N)C2=NS(=O)(=O)c3ccccc32)cc(OC)c1OC |  | 11.7% |
| COc1ccc(N(C(=O)c2snc(C(N)=O)c2N)C(C(=O)NC2CCCC2)c2ccc(C)o2)c(OC)c1 (configuration not stated) |  | -2.29% |
| CCCC[C@H]1COCCS(=O)(=O)N1Cc1cccc(Cl)c1 |  | -5.24% |
| CC(=O)N1CCOc2ccc(S(=O)(=O)N3CCC(C(=O)Nc4ccccc4F)CC3)cc21 |  | 2.67% |
| Cc1[nH][nH]c(=O)c1C(c1ccc(-c2ccc(Cl)cc2)o1)c1c(C)[nH][nH]c1=O | 39.8 µM (active) |  |
| O=C1NC(=O)C(c2ccc(Cl)cc2)N1 (configuration not stated) |  | -0.697% |
| COc1ccc(N2CCN(S(=O)(=O)CCNC(=O)C34CC5CC(CC(C5)C3)C4)CC2)cc1 |  | 2.52% |
| O=C(O)CC/C(=C\c1cc2c(cc1Br)OCO2)c1nc2ccccc2s1 | 50.1 µM (active) |  |
| CCOC(=O)c1cccc(NS(=O)(=O)c2c(C(=O)N3CCCCCC3)c(C)n(C)c2C)c1 |  | 2.36% |
| CCCc1c(C(=O)N/N=C(\C)CCc2ccc(OC)cc2)nnn1-c1nonc1N |  | 10.3% |

— PubChem BioAssay AID1490 (National Center for Advancing Translational Sciences (NCATS), 2009)
